Experimental data published in PubChem BioAssay (Tox21).
Unmarked numbers belong to inactive results. Results filed as inconclusive are left out. A call without a number means that no potency is given here. The source made the active and inactive calls. Unless noted, calls come from the whole dose curve; as a rule, active = well fitted curve in the direction sought with a large enough effect in the repeat runs; inconclusive = weak or mixed curves; inactive = no such curve, though single readings can be large; an effect the other way counts as inactive or inconclusive.

Tests used:
[1] = qHTS assay to identify small molecule antagonists of the constitutive androstane receptor (CAR) signaling pathway - cell viability counter screen (AID 1224837); note: nearly all actives have a fitted effect of over 45% in size; note: potency is the fitted concentration of half-maximal effect
Method in brief: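 To flag cytotoxic false antagonists, HepG2 hCAR/CYP2B6-2.2kb cells were treated 23 hr with 15-concentration compound series and 50 nM CITCO at 37 C/5% CO2; CellTiter-Fluor fluorescence was the measured end point.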

[2] = molecular target: Nuclear receptor subfamily 1 group I member 3 (Homo sapiens) (UniProt Q14994); assay: qHTS assay to identify small molecule antagonists of the constitutive androstane receptor (CAR) signaling pathway (AID 1224838);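 note: HepG2 cells stably expressing hCAR with CYP2B6 luciferase reporter stimulated by CITCO; nearly all actives have a fitted effect of over 40% in size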; note: potency is the fitted concentration of half-maximal effect
Method in brief: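 Human hepatoma HepG2 cells expressing hCAR and a CYP2B6 promoter (2.2 kb) luciferase construct; compound titration (15 points) with 50 nM CITCO final, 24 h at 37 C/5% CO2; luminescence via ONE-Glo after 30 min at room temperature.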

[3] = molecular target: Nuclear receptor subfamily 1 group I member 3 (Homo sapiens) (UniProt Q14994); assay: qHTS assay to identify small molecule agonists of the constitutive androstane receptor (CAR) signaling pathway (AID 1224839);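 note: HepG2 cells stably carrying human CAR and a CYP2B6 luciferase reporter; nearly all actives have a fitted effect of over 15% in size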
Method in brief: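 Using human hepatoma HepG2 cells engineered with hCAR and a CYP2B6-2.2kb reporter, 15-concentration compound series were incubated 24 h alongside PK11195 at 0.75 uM final, with luminescence quantified afterwards.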

[4] = qHTS assay to identify small molecule antagonists of the estrogen related receptor signaling pathway with the pleiotropic PPARgamma coactivator (PGC) from Tox21 10K library - cell viability counter screen (AID 1224840; active = well fitted cell-killing curve with a large enough effect in the repeat runs, not every such curve was filed as active; note: nearly all actives have a fitted effect of over 40% in size; note: potency is the fitted concentration of half-maximal effect)
Method in brief: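 Seeded PGC/ERR cells (2,000/well, 6 h, 37 C/5% CO2) get compound by pin tool; 17.5 h incubation at 37 C; CellTiter-Fluor added, 30 min, fluorescence measured.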

[5] = qHTS assay to identify small molecule agonists of the estrogen related receptor signaling pathway with the pleiotropic PPARgamma coactivator (PGC) from Tox21 10K library (AID 1224842); note: nearly all actives have a fitted effect of over 15% in size
Method in brief: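 Luminescence from One-Glo (30 min, room temperature) measured after PGC/ERR cells had 18 h at 37 C with pinned compound (23 nL in DMSO). Cells had been seeded at 2,000 per well and pre-incubated 6 h.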

[6] = qHTS assay to identify small molecule agonists of the hypoxia (HIF-1) signaling pathway - cell viability counter screen (AID 1224844; calls by dose curve; note: nearly all actives have a fitted effect of over 50% in size; note: potency is the fitted concentration of half-maximal effect)
Method in brief: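 HRE-bla ME-180; 0.5% dFBS; cpd 17 h, 37C, 5% CO2; CellTiter-Glo lum., 30 min RT, post-FRET read, same wells.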

[7] = qHTS assay to identify small molecule agonists of H2AX (AID 1224845; active = well fitted activation curve with a large enough effect in the signal ratio in the repeat runs, not every such curve was filed as active; the % refers to the signal ratio)
Method in brief: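 Phospho-H2AX Ser139 measured by HTRF (ex 320 nm; em 665 and 620 nm) after 24 hr antibody incubation. Compounds, 15 concentrations, 0.76% DMSO, were applied to CHO-K1 cells for 3hr at 37C before lysis.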

[8] = qHTS assay to identify small molecule agonists of H2AX - cell viability counter screen (AID 1224847; calls by dose curve; note: nearly all actives have a fitted effect of over 30% in size; note: potency is the fitted concentration of half-maximal effect)
Method in brief: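 After overnight plating of 1000 CHO-K1 cells per well, a 15-concentration compound series was applied for 3 hr at 37C. Luminescence from CellTiter-Glo, read following 30 min at room temperature, reflected cell viability.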

[9] = qHTS RealTime-Glo MT Cell Viability Assay in HepG2 cells - 24 hour (AID 1224867); note: nearly all actives have a fitted effect of over 50% in size; note: potency is the fitted concentration of half-maximal effect
Method in brief: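 HepG2 cells were seeded at 600 cells/well together with NanoLuc luciferase and a cell-permeant prosubstrate, preincubated 5 h at 37 C/5% CO2, then pin-dosed with compounds in DMSO. Nonlytic luminescence from viable cells was read at each time point.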

[10] = qHTS RealTime-Glo MT Cell Viability Assay in HEK293 cells - 32 hour (AID 1224868); note: nearly all actives have a fitted effect of over 50% in size; note: potency is the fitted concentration of half-maximal effect
Method in brief: (§1)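 HEK293 cells were seeded at 600 cells/well together with NanoLuc luciferase and cell-permeant prosubstrate, preincubated 5 h at 37 C/5% CO2, then given compound in DMSO by pintool. Luminescence from viable-cell prosubstrate reduction was read repeatedly over 40 h.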

[11] = A CellTox Green Cytotoxicity Assay to monitor cytotoxicity in HEK293 cells - 0 hour (AID 1224869); note: nearly all actives have a fitted effect of over 50% in size
Method in brief: (§2)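 Tox21 screen in HEK293: membrane-impermeant cyanine dye fluoresces on binding dead-cell DNA; compound pinned 5 h post-seeding, plates held at 37 C, signal read repeatedly through 40 h.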

[12] = qHTS RealTime-Glo MT Cell Viability Assay in HepG2 cells - 40 hour (AID 1224870); note: nearly all actives have a fitted effect of over 50% in size
Method in brief: (§3)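 Real-time viability: cells seeded at 600 per well together with NanoLuc and cell-permeant prosubstrate, compounds added after 5 h incubation. Luminescence tracked at 0, 8, 16, 24, 32 and 40 h of exposure.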

[13] = A CellTox Green Cytotoxicity Assay to monitor cytotoxicity in HEK293 cells - 40 hour (AID 1224871); note: nearly all actives have a fitted effect of over 45% in size; note: potency is the fitted concentration of half-maximal effect
Method in brief: as §2

[14] = qHTS RealTime-Glo MT Cell Viability Assay in HEK293 cells - 16 hour (AID 1224872); note: nearly all actives have a fitted effect of over 50% in size; note: potency is the fitted concentration of half-maximal effect
Method in brief: as §1

[15] = qHTS RealTime-Glo MT Cell Viability Assay in HepG2 cells - 8 hour (AID 1224873); note: nearly all actives have a fitted effect of over 55% in size; note: potency is the fitted concentration of half-maximal effect
Method in brief: as §3

[16] = qHTS assay to identify small molecule antagonists of the estrogen related receptor signaling pathway with the pleiotropic PPARgamma coactivator (PGC) from Tox21 10K library (AID 1224841; call rule not given here; note: potency is the fitted concentration of half-maximal effect)
Method in brief: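 Test chemicals dissolved in DMSO were applied to pre-incubated (6 h) PGC/ERR cells at 2,000 cells/well for an 18 h, 37 C treatment; reporter luminescence was then read using One-Glo.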

[17] = molecular target: Thyrotropin receptor (Homo sapiens) (UniProt P16473); assay: qHTS assay to identify small molecule agonists of the thyroid stimulating hormone receptor (TSHR) signaling pathway (AID 1224843; calls by dose curve; note: nearly all actives have a fitted effect of over 45% in size)
Method in brief: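 Agonist activity read as cAMP rise via d2/cryptate HTRF competition, 1 h room-temperature detection, in HEK293 cells expressing TSHR. Fifteen-point titrations, each run in triplicate, with a 30 min room-temperature incubation beforehand.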

[18] = qHTS assay to identify small molecule agonists of the hypoxia (HIF-1) signaling pathway (AID 1224846; active = well fitted activation curve with a large enough effect in the signal ratio in the repeat runs, not every such curve was filed as active; the % refers to the signal ratio)
Method in brief: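 Reporter induction in HRE-bla ME-180 cells is taken as agonism: cells sit 5 hrs after plating, receive compounds or DMSO only, incubate 17 hrs at 37C under 5% CO2, and are loaded with CCF4-AM for beta-lactamase FRET measurement.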

[19] = qHTS assay to identify small molecule antagonists of the estrogen related receptor (ERR) signaling pathway from Tox21 library (AID 1224848); note: nearly all actives have a fitted effect of over 50% in size; note: potency is the fitted concentration of half-maximal effect
Method in brief: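 Luciferase luminescence (ONE-Glo, 30 min room temperature) was the read-out. Cells of the NTP-supplied ERR line, 2,000 per well, were given 6 h at 37 C before compound addition in DMSO and 18 h exposure at 37 C.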

[20] = qHTS assay to identify small molecule agonists of the estrogen related receptor (ERR) signaling pathway from Tox21 library (AID 1224849; calls by dose curve; note: nearly all actives have a fitted effect of over 15% in size); settings: ERR reporter cell line, ONE-Glo luciferase, 18 h; at 92.4 µM (top of the series) unless noted
Method in brief: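 Tox21 compounds tested for ERR agonism in an NTP reporter cell line: 18 h treatment at 37 C, then ONE-Glo luminescence.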

Chain of Nuclear receptor subfamily 1 group I member 3 (Homo sapiens) (Q14994 whole entry, looked up): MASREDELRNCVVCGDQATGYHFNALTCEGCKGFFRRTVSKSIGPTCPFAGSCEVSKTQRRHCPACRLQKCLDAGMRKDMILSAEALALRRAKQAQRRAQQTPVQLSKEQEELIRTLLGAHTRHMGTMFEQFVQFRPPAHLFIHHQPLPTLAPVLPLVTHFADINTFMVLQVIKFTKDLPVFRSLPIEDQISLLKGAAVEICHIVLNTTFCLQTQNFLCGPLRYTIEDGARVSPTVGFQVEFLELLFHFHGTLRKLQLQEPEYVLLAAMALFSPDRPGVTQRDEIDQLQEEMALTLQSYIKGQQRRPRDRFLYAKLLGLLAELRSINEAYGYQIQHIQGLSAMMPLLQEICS
Chain of Thyrotropin receptor (Homo sapiens) (P16473 whole entry, looked up): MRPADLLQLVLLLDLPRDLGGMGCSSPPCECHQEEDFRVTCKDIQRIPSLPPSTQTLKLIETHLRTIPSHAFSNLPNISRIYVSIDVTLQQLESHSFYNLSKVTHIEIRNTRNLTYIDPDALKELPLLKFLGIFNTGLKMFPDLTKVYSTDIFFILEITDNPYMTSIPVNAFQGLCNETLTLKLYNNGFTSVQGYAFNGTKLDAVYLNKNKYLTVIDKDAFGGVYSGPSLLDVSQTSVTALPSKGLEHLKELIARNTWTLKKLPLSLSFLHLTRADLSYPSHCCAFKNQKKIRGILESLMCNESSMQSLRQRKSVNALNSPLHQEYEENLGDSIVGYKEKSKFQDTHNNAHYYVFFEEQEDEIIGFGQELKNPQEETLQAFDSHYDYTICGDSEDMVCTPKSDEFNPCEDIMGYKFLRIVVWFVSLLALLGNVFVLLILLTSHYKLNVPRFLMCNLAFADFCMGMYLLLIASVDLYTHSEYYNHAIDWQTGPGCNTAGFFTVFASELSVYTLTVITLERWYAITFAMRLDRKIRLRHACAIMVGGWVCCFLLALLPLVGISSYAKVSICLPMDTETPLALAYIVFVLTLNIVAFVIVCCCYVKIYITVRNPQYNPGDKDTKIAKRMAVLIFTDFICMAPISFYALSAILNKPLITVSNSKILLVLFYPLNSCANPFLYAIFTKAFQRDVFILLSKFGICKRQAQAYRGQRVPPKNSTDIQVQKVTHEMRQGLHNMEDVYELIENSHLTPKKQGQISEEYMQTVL

Compound	Potency [1]	Potency [2]	Potency [3]	Potency [4]	Potency [5]	Potency [6]	Potency [7]	Potency [8]	Potency [9]	Potency [10]	Potency [11]	Potency [12]	Potency [13]	Potency [14]	Potency [15]	Potency [16]	Potency [17]	outcome [18]	Potency [19]	activity change, positive = activation [20]
CCCCCCCC/C=C\CCCCCCCC(=O)NCc1ccc(O)c(OC)c1	inactive	inactive	inactive	inactive	inactive	inactive	inactive	inactive	inactive	2.68 µM (active)	inactive	inactive	inactive	1.69 µM (active)	inactive					
CC1(C)C(=O)N(Br)C(=O)N1Br	inactive	inactive	inactive	inactive	inactive			inactive	inactive	inactive	inactive	inactive	inactive			inactive	inactive	inactive	inactive	3.41%
O=C1C=CC(=O)N1c1ccccc1	27.3 µM (active)	27.3 µM (active)	inactive	30.6 µM (active)	inactive	21.9 µM (active)			13.8 µM (active)		inactive		11 µM (active)	15.5 µM (active)	19.5 µM (active)	54.5 µM (active)			54.5 µM (active)	-78.1%
C(=C/c1ccccc1)/c1ccccc1	inactive	inactive	inactive	inactive	inactive	inactive	inactive		inactive		inactive	inactive		inactive	inactive	inactive	inactive	inactive	inactive	2.16%
CC(C)c1ccc(O)c(C(C)C)c1	inactive	inactive	inactive	inactive	inactive		inactive	89.8 µM (active)	inactive	inactive	inactive	inactive	21.9 µM (active)	inactive		inactive	inactive		inactive	
CC(=O)Oc1ccc(C2(c3ccc(OC(C)=O)cc3)C(=O)Nc3ccccc32)cc1	inactive	0.168 µM (active)	inactive	inactive	inactive	0.0425 µM (active)	inactive	inactive	inactive	inactive	inactive	inactive	inactive	inactive	inactive	inactive	inactive		inactive	-9.03% [at 42.5 µM]
CCCCCCCC/C=C/CCCOC(C)=O	inactive	inactive	inactive	inactive	inactive	inactive	inactive	inactive	inactive		inactive	inactive	inactive	inactive	inactive	inactive	inactive	inactive	inactive	1.58%
COC(=O)NCCC[Si](OC)(OC)OC	inactive	inactive	inactive	inactive	inactive				inactive	inactive	inactive		inactive	inactive	inactive	inactive	inactive		inactive	-7.77%
